Measured potencies and affinities stand elsewhere. Calls of active or inactive are those of the source.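 The calls were made as follows: active = a fitted half-maximal concentration no higher than twice the top valid tested dose, with signal falling as cells die; inconclusive = flat curve between -70% and -30%, or poor fit; inactive = the rest, including signal rising instead of falling.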
experiment: HeLa cell cytotoxicity, dose response, cytotoxicity control, ATP luminescence, cherry-pick samples (AID 687004); conditions: HeLa viability, ATP luminescence (CellTiter-Glo), 48 h; series mostly up to 26 µM

Row | SMILES | outcome
1 | O=C([C@@H]1[C@@H](CO)[C@@H]2Cn3c(cccc3=O)[C@H]1N2Cc1cccc(Cl)c1)N1CCOCC1 | inactive
2 | CC(=O)NC[C@H]1[C@@H](c2ccc(C3=CCCC3)cc2)[C@@H](CO)N1C(=O)NC(C)C | inactive
3 | CCC(C)(C(=O)NC1CCCC1)N(C(C)=O)c1ccc(C)cc1 (centres undefined) | inactive
4 | CC(C)NC(=O)N(C)C[C@@H]1OCCCC[C@@H](C)Oc2ccc(NC(=O)c3ccccc3)cc2C(=O)N([C@H](C)CO)C[C@H]1C | inactive
5 | Cc1noc(C)c1NC(=O)N(C)C[C@@H]1Oc2ccc(NC(=O)C3CC3)cc2CC(=O)N([C@H](C)CO)C[C@@H]1C | inactive
6 | CCCN(C)C[C@@H]1OCCCC[C@H](C)Oc2ccc(NS(=O)(=O)c3ccc(C)cc3)cc2C(=O)N([C@H](C)CO)C[C@@H]1C | inactive
7 | COCC(=O)Nc1ccc2c(c1)OC[C@@H](C)N(C(=O)Cc1cccnc1)C[C@H](C)[C@@H](OC)CN(C)C2=O | inactive
8 | C[C@@H]1CCCCO[C@@H](CN(C)Cc2ccncc2)[C@@H](C)CN([C@@H](C)CO)C(=O)c2cc(NC(=O)c3ccncc3)ccc2O1 | inactive
9 | Cc1ccc(NC(=O)C2(C)CCCN2CC(C)C)cc1C (centres undefined) | inactive
10 | COCCNC(=O)C[C@@H]1CC[C@H]2[C@@H](COC[C@H](O)CN2Cc2cccc(-c3ccncc3)c2)O1 | inactive
11 | O=S(=O)(NC[C@@H]1[C@@H](c2ccccc2)[C@H](CO)N1CC1CC1)c1ccccc1 | inactive
12 | C[C@H]1CN([C@@H](C)CO)C(=O)Cc2cc(NS(=O)(=O)c3ccc(F)cc3)ccc2O[C@@H]1CN(C)S(=O)(=O)c1ccc(F)cc1 | inactive
13 | C[C@H]1CCCCO[C@H](CN(C)S(=O)(=O)c2ccc(Cl)cc2)[C@@H](C)CN([C@@H](C)CO)C(=O)c2cc(NS(=O)(=O)c3cccs3)ccc2O1 | inactive
14 | CNC[C@@H]1Oc2cc(Br)ccc2S(=O)(=O)N([C@H](C)CO)C[C@H]1C | inactive
15 | C[C@@H]1CN([C@@H](C)CO)C(=O)c2cc(-c3ccc(C#N)cc3)cnc2O[C@@H]1CN(C)C(=O)Nc1ccc(F)cc1 | inactive
16 | CC(C)NC(=O)Nc1ccc2c(c1)C(=O)N([C@@H](C)CO)C[C@@H](C)[C@@H](CN(C)C(=O)c1ccncc1)OCCCC[C@@H](C)O2 | inactive
17 | O=C(NC1CCCCC1)N[C@H]1C=C[C@@H](CC(=O)N2CCOCC2)O[C@H]1CO | inactive
18 | CC(C)NC(=O)N(C)C[C@H]1Oc2c(NC(=O)C3CCCCC3)cccc2C(=O)N([C@H](C)CO)C[C@H]1C | inactive
19 | O=C(NC[C@@H]1[C@H](c2ccccc2)[C@@H](CO)N1C(=O)Cc1cccnc1)C1CCC1 | inactive
20 | CC(=O)N1[C@@H]2CN(S(=O)(=O)c3ccccc3F)c3ccccc3[C@@H]2[C@@H]1CO | inactive

Row | SMILES | outcome
21 | C[C@@H]1CN([C@@H](C)CO)C(=O)c2cc(NC(=O)C3CCCCC3)ccc2O[C@@H](C)CCCCO[C@@H]1CN(C)C(=O)NC1CCCCC1 | inactive
22 | C[C@@H]1CN([C@@H](C)CO)C(=O)c2cc(NS(=O)(=O)c3cn(C)cn3)ccc2O[C@@H](C)CCCCO[C@H]1CN(C)C | inactive
23 | COc1ccccc1-c1ccc2c(c1)O[C@@H](CN(C)C(=O)c1cccnc1)[C@H](C)CN([C@@H](C)CO)S2(=O)=O | inactive
24 | CCC(C)(C(=O)Nc1ccccc1C)N(C(=O)CNC(C)=O)c1ccc(C)cc1 (centres undefined) | inactive
25 | C[C@H]1CN([C@@H](C)CO)C(=O)c2cc(-c3cncnc3)cnc2O[C@H]1CN(C)C(=O)c1ccccc1F | inactive
26 | COCC(=O)N1C[C@H](C)[C@@H](OC)CN(C)C(=O)c2ccc(NS(C)(=O)=O)cc2OC[C@@H]1C | inactive
27 | C[C@H](CO)N1C[C@H](C)[C@@H](CN(C)C(=O)Nc2cccc3ccccc23)Oc2c(cccc2N(C)C)C1=O | inactive
28 | Cc1ccc(S(=O)(=O)N(C)C[C@@H]2Oc3ncc(Br)cc3C(=O)N([C@@H](C)CO)C[C@H]2C)cc1 | inactive
29 | CCCNC(=O)C[C@H]1C[C@H]2c3cc(NC(=O)Nc4ccc(OC)cc4)ccc3O[C@H]2[C@@H](CO)O1 | inactive
30 | C[C@H]1CN([C@@H](C)CO)C(=O)Cc2cc(NS(=O)(=O)c3ccc(F)cc3)ccc2O[C@H]1CN(C)S(=O)(=O)c1ccc(F)cc1 | inactive
31 | CC(C)NC(=O)N1CC[C@@H]2[C@@H](CO)N(C)c3ccc(-c4cccc(F)c4)cc3[C@@H]21 | inactive
32 | Cc1cc(C)c(NC(=O)C2CCCN2CCO)c(C)c1 (centres undefined) | inactive
33 | CO[C@@H]1CC[C@@H]2CCOc3c(C#N)cccc3C(=O)N(C)C[C@H](c3ccccc3)CC(=O)N(C)C[C@@H]1O2 | inactive
34 | NC(=O)CN(c1ccccc1)S(=O)(=O)c1ccc(F)cc1 | inactive
35 | O=C(c1cc(Br)ccc1Cl)N1CCN(c2ccccn2)CC1 | inactive
36 | CN1C(=O)c2cc(NS(C)(=O)=O)ccc2OC[C@@H]2O[C@@H](CC(=O)O)CC[C@H]21 | inactive
37 | COc1ccc(CN(C)C[C@@H]2Oc3ccc(NC(=O)C4CC4)cc3C(=O)N([C@H](C)CO)C[C@H]2C)cc1 | inactive
38 | CC(C)NC(=O)Nc1ccc2c(c1)C(=O)N([C@@H](C)CO)C[C@H](C)[C@@H](CN(C)C(=O)CCC(F)(F)F)OCCCC[C@H](C)O2 | inactive
39 | COc1ccccc1NC(=O)N[C@@H]1CC[C@H](CCn2cc(-c3ccccc3OC)nn2)O[C@H]1CO | inactive
